This is a sample that favours compounds with a hit; in the whole collection about 9.9% have one here.
SW480 rereplic = A quantitative high throughput screen for small molecules that induce DNA re-replication in SW480 colon adenocarcinoma cells. SW480 DNA re-replication, Hoechst DNA content imaging, 48 h. 1.8% of 340,000 active. Potency, µM (doses to about 46.1 µM), hits mostly activators. AID 624297, 2012; further: nearly all actives have a fitted effect of over 55% in size
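Treated cells incubate 48 hr (37 C, 5% CO2), are stained 40 min with Hoechst, and nuclear fluorescence is enumerated; a rise in nuclei with high DNA signal marks re-replication.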
KB-V1 MDR tox = qHTS assay for MDR1-selective chemotherapeutics: Primary screen using the drug-selected MDR subline cells KB-V1; AID 1347076, 2019; Potency, µM (titrated, usually from 46.1 µM), usual class: cytotoxic; KB-V1 MDR cells viability, CellTiter-Glo, 72 h; 3.4% of 400,000 active; further: nearly all actives have a fitted effect of over 60% in size
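Following 72 h at 37 degrees C with compound, KB-V1 cell viability was read by CellTiter-Glo luminescence, medium being phenol-red-free DMEM plus 10% FBS; concentration-response parameters came from normalized, curve-fitted qHTS data.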
IL1B secr inh = qHTS for Inhibitors of Inflammasome Signaling: IL-1-beta AlphaLISA Primary Screen; THP-1 LPS/ATP IL-1B secretion, AlphaLISA, 16 h; hits give low values; activity change, % at 57.5 µM; 4.7% of 360,000 active; AID 743279, 2014; in the data active means activity change below about -50%; inconclusive means mostly about -30% to -49%
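Secreted IL-1B measured by AlphaLISA bead assay after 16 h compound exposure of THP-1 cells; compounds (final up to 57.5 uM) added 1 h before LPS (250 ng/mL) and ATP (1.25 mM) stimulation; lower signal means less secretion.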
KB-3-1 cytotox = qHTS assay for MDR1-selective chemotherapeutics: Primary screen using the parental adenocarcinoma cell KB-3-1 | KB-3-1 viability, CellTiter-Glo ATP luminescence, 72 h | Potency, µM (series often up to 46.1 µM), actives largely listed as cytotoxic | 1.4% of 400,000 active | AID 1347075, 2019; further: nearly all actives have a fitted effect of over 60% in size
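Multi-concentration cytotoxicity screen in KB-3-1 cells grown in DMEM lacking phenol red with 10% FBS. After 72 h at 37 °C with compound, ATP-dependent luminescence was recorded.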
MCF10A rereplic = A quantitative high throughput screen for small molecules that induce DNA re-replication in MCF 10a normal breast cells; 2.9% of 350,000 active; Potency, µM (doses to about 46.1 µM), most hits filed as activators; MCF 10A DNA re-replication, Hoechst nuclear intensity, 48 h; further: nearly all actives have a fitted effect of over 50% in size
A number is an active result; - = inactive; ? = inconclusive; . = not tested or not shown; [ ] = another dose, or the depositor's remark. Unless noted, the call rests on the fitted dose curve; in most records, active means well fitted curve in the direction sought with a large enough effect; inconclusive means small, poorly fitted or top-dose-only effect, or another doubt; inactive means no such curve, though single readings can be large; an effect the other way counts as inactive or inconclusive.

SMILES	SW480 rereplic	KB-V1 MDR tox	IL1B secr inh	KB-3-1 cytotox	MCF10A rereplic
CCC(C)NC(=O)c1cc2c(=O)[nH]c3ccc(C)cc3c2s1 (stereo unspecified)	-	-	-53	-	-
CCC1CCCCN1CCN1C(=O)C2C(C(=O)Nc3ccc(OC)cc3)C3C=CC2(O3)C1C(=O)NC1CCCCC1 (stereo unspecified)	-	-	?	-	9.2µM
CCCCCCN1Cc2ccccc2C1	-	-	-	-	-
COc1ccc(-c2c(C#N)c(N)nc3c2CCC3)cc1	21µM	?	-	-	2.9µM
CN1/C(=C\C(=O)COC(=O)c2ccco2)C(C)(C)c2ccccc21	-	?	-	-	-[9.22 µM]
O=C1C=C(NCc2ccc(Cl)c(Cl)c2)C2(CCCCC2)O1	-	?	-	?	-
Cc1nc2sc(C(N)=O)c(N)c2c(-c2ccc(Br)cc2)c1C(=O)Nc1ccc(Cl)cc1	.	?	.	-	.
Cn1ccnc1SCC(=O)NC1CCCCC1	-	-	-	-	-
COC(=O)Cn1ncc2c3ccccc3n(Cc3ccccc3)c2c1=O	-	23.1µM	-	-	-
CN(CCOc1ccc(Br)cc1)C(=O)CNC(=O)c1ccc2ccccc2c1	-	-	-91	-	?
CC(C)CCNC(=O)c1cccc(-n2cnc3cccnc32)c1	.	-	.	-	.
COc1cc(-c2noc(-c3ccc(N(C)C)c([N+](=O)[O-])c3)n2)cc(OC)c1OC	.	-	.	-	.
O=[N+]([O-])CC(c1ccccc1)c1c[nH]c2ccccc12 (stereo unspecified)	-	?	-	16µM	15µM
CC1=CC(C)C(C[N+]2(C)CCCCC2)C(C)C1 (stereo unspecified)	-	-	-	-	-
CC(=O)c1ccc2c(c1)C1C=CCC1C(c1ccncc1)N2 (stereo unspecified)	-	23µM	-	?	-
COc1ccc(C2=NOC(C(=O)NCc3cccs3)C2)cc1OC (stereo unspecified)	5.17µM	5.17µM	-	4.61µM	1.16µM
O=C(CCCn1c(SCc2cccc(F)c2)nc2ccccc2c1=O)NCC1CCCO1 (stereo unspecified)	-	-	-79	-	-
COc1ccccc1OCCCOc1ccc(/C=C2\SC(=O)NC2=O)cc1OC	-	-	-	-	?
CN(c1ccccc1C(=O)Nc1ccc(CC#N)cc1)S(=O)(=O)c1ccccc1	-[9.22 µM]	-	-	-	-
CSc1ncc(C(=O)Nc2c(C)cccc2C)c(-c2ccccc2)n1	.	-	.	-	.
COc1cc2[nH]c(=S)nc(NCCc3ccc(C)cc3)c2cc1OC	?	-	-	-	23µM
CCOc1cc(C#N)c(NC(=O)Cn2nnc(-c3ccc(C)cc3)n2)cc1OCC	.	-	.	-	.
C[C@]12CC[C@@H]3c4ccc(O)cc4CC[C@H]3[C@@H]1CC[C@@H]2O	?	?	-	-	?
COC(=O)c1sc(S(=O)(=O)N2CCCCC2C)c(C(=O)OC)c1C (stereo unspecified)	-	?	-	-	-
COc1ccccc1CNC(=O)C/C(C)=N/NC(=O)COc1ccc(C)cc1Br	-	-	-	23.1µM	-
SMILES	SW480 rereplic	KB-V1 MDR tox	IL1B secr inh	KB-3-1 cytotox	MCF10A rereplic
CCCCC(NC(=O)Cc1c(C)c2cc3c(-c4ccccc4)coc3c(C)c2oc1=O)C(=O)O (stereo unspecified)	-	?	-	-	20.6µM
O=C(CSc1ccc(-c2ccco2)nn1)Nc1ccc(F)cc1F	-	?	-	?	-
CCOC(=O)Cc1ccc(NC(=O)NCc2ccc3c(c2)CCN3C(=O)CC)cc1	.	-	.	-	.
CN(C)S(=O)(=O)c1cccc(N=c2scc(-c3ccc4c(c3)NC(=O)CO4)n2CC2CCCO2)c1 (stereo unspecified)	-	16µM	-	?	-
CCCc1c(-c2ccc(Cl)cc2)ncn1Cc1ccccc1OC	.	18µM	-	16µM	.
Cn1nc([N+](=O)[O-])nc1Oc1ccccc1	-	?	-	-	-
CCOC(=O)CC1(C)NC(=O)c2c(C)sc(C(=O)OCC)c2N1 (stereo unspecified)	-	16µM	-	-	-
CCCCNC(=O)C(CC)Sc1nc2sc(C(=O)OC)c(C)c2c(=O)n1N (stereo unspecified)	?	4.61µM	-	-	-
CCOCCCn1c(=NC(C)=O)c(C#N)cc2c(=O)n3ccccc3nc21	7.3µM	-	-	-	2.6µM
Cc1ccc(CNC(=O)c2cc3c(s2)-c2ccc(Cl)cc2SC3)cc1	.	-	.	-	.
CC1(Oc2cccc(Cl)c2)CCN(Cc2ccc(OC(F)(F)F)cc2)C1 (stereo unspecified)	.	-	-	-	.
Cc1c(Cl)cccc1NC(=S)NCC1COc2ccccc2O1 (stereo unspecified)	-	-	-68	-	?
Cc1cc2nc(N=C(N)N)nc(C)c2cc1C	18.4µM	-	-78.4	-	?
CC(C)(C)C1CCc2onc(C(=O)N3CCOCC3)c2C1 (stereo unspecified)	-	21µM	-	-	-
Cc1cc(NC(=O)CSc2cc(C)c3ccccc3n2)no1	-	-	-	-	-
CCN1C(=O)[C@H]2[C@@H](c3ccc(-c4ccc(F)cc4)c(OC)c3)N3CCCC[C@@]3(C(=O)OC)[C@H]2C1=O	-	?	-74	?	?
Cc1cc(C)nc(NC(=O)c2ccc(COc3ccccc3Cl)cc2)c1	-	-	-62.5	?	3.66µM
CCC(C)NS(=O)(=O)c1ccc(S(=O)(=O)N2CCCC3(CCCCC3)C2)cc1 (stereo unspecified)	-	3.7µM	-	5.8µM	?
O=C(Oc1ccc(-c2nnco2)cc1)N(c1ccccc1)c1ccccc1	-	-	-79	-	-
CC(C)c1ccc(C(=O)NC(=S)NCc2cccnc2)cc1	-	2.9µM	-	?	?
Cc1ccc(C)c(S(=O)(=O)N2CCCOC2CNC(=O)C(=O)NCCC2=CCCCC2)c1 (stereo unspecified)	-	5.2µM	-	-	-
CCCc1nn(C)c(C(N)=O)c1[N+](=O)[O-]	?	-	-	-	-
CCn1cc2nc(SCC(=O)Nc3ccc(OC)c(OC)c3)n(Cc3ccc(OC)cc3)c(=O)c2n1	-	-	-	-	-
Cc1ccc(-c2nc3ccccc3n3nnnc23)cc1	-	?	-	-	-
O=C(COc1ccc2c(c1)CCC2)N1CCN(c2ccccc2F)CC1	-	0.0037µM	-	-	-
COc1ccc(C(OC(=O)c2ccco2)C(=O)NC2CCCCC2)cc1 (stereo unspecified)	-	-	-	-	-
